# Source: PubChem BioAssay (EPA / NIEHS)
# Results filed as inconclusive are left out. Calls of active or inactive are those of the source. Rule for the calls, unless noted: active = hit-call score of the fitted dose curve at least 0.9, where 1 is the maximum; inconclusive = response in the unintended direction; inactive = score below 0.9.
# System: not listed separately
# Test: Tanguay_ZF_120hpf_PIG_legacy: (Legacy) Oregon State University Tanguay Lab 120 Hour Post-fertilization zebrafish Assay for Pigmentation Malformation (AID 2283650)
# Conditions: not given
# Procedure, shortened: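 Pigment malformation recorded as a binary call at 120 hpf in zebrafish (Tropical 5D) exposed singly from 6 hpf after pronase dechorionation. Static, sealed, 28C exposure, 0.64% DMSO; mortality excludes scoring; positive-direction fit against DMSO.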
Compound,outcome,AC50
C[N+]1(C)CCCCC1,inactive,–
O=[N+]([O-])c1cc(C(F)(F)F)c(Cl)c([N+](=O)[O-])c1Nc1ncc(C(F)(F)F)cc1Cl,inactive,–
CCCOCC(=Nc1ccc(Cl)cc1C(F)(F)F)n1ccnc1,inactive,–
CCOC(=O)COc1cc(-c2nn(C)c(OC(F)F)c2Cl)c(F)cc1Cl,inactive,–
CCOP(=O)(SC(C)CC)N1CCSC1=O (configuration not stated),inactive,–
CC(COc1ccc(Oc2ccccc2)cc1)Oc1ccccn1 (configuration not stated),inactive,–
COc1cccc(C(=O)NN(C(=O)c2cc(C)cc(C)c2)C(C)(C)C)c1C,inactive,–
CCC(=NOC/C=C/Cl)C1=C(O)CC(C2CCOCC2)CC1=O (configuration not stated),inactive,–
CCOP(=S)(OCC)OC(Cl)C(Cl)(Cl)Cl (configuration not stated),inactive,–
Cc1ccn2nc(S(=O)(=O)Nc3c(F)cccc3F)nc2n1,inactive,–
Nc1c(Cl)cc([N+](=O)[O-])cc1Cl,–,10.8 µM (active)
CCCSP(=O)(OCC)Oc1ccc(Br)cc1Cl (configuration not stated),inactive,–
CCOP(=O)(OCC)Oc1cc(C)nc(C(C)C)n1,inactive,–
COc1ccc(C(=CC(=O)N2CCOCC2)c2ccc(Cl)cc2)cc1OC,inactive,–
CNC(=O)ON=C(C)SC,inactive,–
CCCSP(=O)(OCC)SCCC,inactive,–

Compound,outcome,AC50
CCc1cnc(C2=NC(C)(C(C)C)C(=O)N2)c(C(=O)O)c1 (configuration not stated),inactive,–
Cc1nn(-c2cc(NS(C)(=O)=O)c(Cl)cc2Cl)c(=O)n1C(F)F,inactive,–
C#CC(C)(C)NC(=O)c1cc(Cl)cc(Cl)c1,inactive,–
CC(C1CC1)C(O)(Cn1cncn1)c1ccc(Cl)cc1 (configuration not stated),inactive,–
CCNc1nc(Cl)nc(NC(C)(C)C#N)n1,inactive,–
CCCCOC(=O)[C@@H](C)Oc1ccc(Oc2ccc(C#N)cc2F)cc1,inactive,–
COP(=O)(NC(C)=O)SC (configuration not stated),inactive,–
CCc1cccc(CC)c1N(COC)C(=O)CCl,inactive,–
CNc1cnn(-c2cccc(C(F)(F)F)c2)c(=O)c1Cl,inactive,–
CCOP(=S)(Oc1cnc(C(C)(C)C)nc1)OC(C)C (configuration not stated),inactive,–
CSc1nc(NC(C)C)nc(NC(C)C)n1,inactive,–
CN1COCN(Cc2cnc(Cl)s2)C1=N[N+](=O)[O-],inactive,–
O=C(O)c1cc(Oc2ccc(C(F)(F)F)cc2Cl)ccc1[N+](=O)[O-],inactive,–
C=C(C)[C@H]1Cc2c(ccc3c2O[C@@H]2COc4cc(OC)c(OC)cc4[C@@H]2C3=O)O1,inactive,–
CNC(=O)Oc1cccc2c1OC(C)(C)O2,inactive,–

# System: not listed separately
# Test: Tanguay_ZF_120hpf_CIRC_legacy: (Legacy) Oregon State University Tanguay Lab 120 Hour Post-fertilization zebrafish Assay for Circulatory Malformation (AID 2283651)
# Conditions: not given
# Procedure, shortened: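 Static exposure, 6–120 hpf, 28C, sealed and dark; one dechorionated 5D embryo/well; DMSO 0.64% v/v final. Binary circulation endpoint by brightfield; dead embryos not scored.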
row,Compound,outcome
1,C[N+]1(C)CCCCC1,inactive
2,O=[N+]([O-])c1cc(C(F)(F)F)c(Cl)c([N+](=O)[O-])c1Nc1ncc(C(F)(F)F)cc1Cl,inactive
3,CCOC(=O)COc1cc(-c2nn(C)c(OC(F)F)c2Cl)c(F)cc1Cl,inactive
4,CCOP(=O)(SC(C)CC)N1CCSC1=O (configuration not stated),inactive
5,CN(C)[C@@H]1C(=O)C(C(N)=O)=C(O)[C@@]2(O)C(=O)C3=C(O)c4c(O)cccc4[C@@](C)(O)[C@H]3[C@H](O)[C@@H]12,inactive
6,COc1cccc(C(=O)NN(C(=O)c2cc(C)cc(C)c2)C(C)(C)C)c1C,inactive
7,CCC(=NOC/C=C/Cl)C1=C(O)CC(C2CCOCC2)CC1=O (configuration not stated),inactive
8,CC1=NNC(=O)N(/N=C/c2cccnc2)C1,inactive
9,Cc1ccn2nc(S(=O)(=O)Nc3c(F)cccc3F)nc2n1,inactive
10,Nc1c(Cl)cc([N+](=O)[O-])cc1Cl,inactive
11,CCOP(=O)(OCC)Oc1cc(C)nc(C(C)C)n1,inactive
12,COc1ccc(C(=CC(=O)N2CCOCC2)c2ccc(Cl)cc2)cc1OC,inactive
13,CNC(=O)ON=C(C)SC,inactive
14,CCCSP(=O)(OCC)SCCC,inactive
15,COP(=O)(OC)OC(Br)C(Cl)(Cl)Br (configuration not stated),inactive
16,CCc1cnc(C2=NC(C)(C(C)C)C(=O)N2)c(C(=O)O)c1 (configuration not stated),inactive
17,Cc1nn(-c2cc(NS(C)(=O)=O)c(Cl)cc2Cl)c(=O)n1C(F)F,inactive
18,C#CC(C)(C)NC(=O)c1cc(Cl)cc(Cl)c1,inactive
19,CC(C1CC1)C(O)(Cn1cncn1)c1ccc(Cl)cc1 (configuration not stated),inactive
20,CCNc1nc(Cl)nc(NC(C)(C)C#N)n1,inactive
21,COP(=O)(NC(C)=O)SC (configuration not stated),inactive
22,CCc1cccc(CC)c1N(COC)C(=O)CCl,inactive
23,CNc1cnn(-c2cccc(C(F)(F)F)c2)c(=O)c1Cl,inactive
24,CCOP(=S)(Oc1cnc(C(C)(C)C)nc1)OC(C)C (configuration not stated),inactive
25,CSc1nc(NC(C)C)nc(NC(C)C)n1,inactive
26,CN1COCN(Cc2cnc(Cl)s2)C1=N[N+](=O)[O-],inactive
27,O=C(O)c1cc(Oc2ccc(C(F)(F)F)cc2Cl)ccc1[N+](=O)[O-],inactive
28,C=C(C)[C@H]1Cc2c(ccc3c2O[C@@H]2COc4cc(OC)c(OC)cc4[C@@H]2C3=O)O1,inactive

# Read-out: kallikrein-3 (KLK3), KLK3 (gene 354)
# Test: LTEA_HepaRG_KLK3: Life Technologies and Expression Analysis (LTEA) Assay for kallikrein-3 (KLK3) using HepaRG (AID 2283652; active = hit-call score of the fitted dose curve at least 0.9, where 1 is the maximum; inactive = score below 0.9)
# Conditions: mRNA level, 48 h; actives raise or lower the signal
# Procedure, shortened: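 KLK3 transcript levels were measured by TaqMan qRT-PCR with normalisation to three housekeeping genes. HepaRG cultures received chemicals for 48 h at up to 100 uM (half-log, 8 points, 0.5% DMSO vehicle), fitted in both directions against DMSO.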
row,Compound,outcome
1,CC(COc1ccc(Oc2ccccc2)cc1)Oc1ccccn1 (configuration not stated),inactive
2,CCOP(=S)(Oc1cnc(C(C)(C)C)nc1)OC(C)C (configuration not stated),inactive
3,CNC(=O)Oc1cccc2c1OC(C)(C)O2,inactive
